From the supplement of paper PMC3334620
Over roughly 33,000 sequences, “E-score (-0.5 to 0.5)” has its median near -0.04; the highest 2% begin near 0.36. The entries come from a sample that favours the highest values as a whole.

What follows are sequences tested against T1, Hmlalpha2 (UniProt P0CY09) (assay: PBM E-score (8-mer binding enrichment) (E-score (-0.5 to 0.5)); higher = stronger / more preferred TF binding). Conditions: protein concentration: 200 nM; construct: GST-full length.
T1 sequence: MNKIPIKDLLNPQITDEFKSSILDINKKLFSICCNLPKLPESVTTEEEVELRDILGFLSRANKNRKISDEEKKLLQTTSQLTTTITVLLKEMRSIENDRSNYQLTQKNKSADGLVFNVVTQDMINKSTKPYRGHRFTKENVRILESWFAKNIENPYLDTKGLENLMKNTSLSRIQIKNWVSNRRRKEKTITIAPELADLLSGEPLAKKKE
Protocol: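 Universal 'all 10-mer' protein binding microarrays (Agilent AMADID 015681) probed with GST-tagged S. cerevisiae TFs (full-length or DBD) made by in vitro transcription/translation (PURExpress), about 100-200 nM. Bound TF was detected with fluorescent anti-GST. Each ungapped 8-mer (which stands for itself and its reverse complement) is scored by the PBM enrichment score (E-score), a modified Wilcoxon-Mann-Whitney statistic from -0.5 to +0.5, computed with the Universal PBM Analysis Suite. Scale: above 0.35 generally sequence-specific binding.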

Sequence | PBM E-score
ATGACTCG | -0.0578
ACATGCCG | 0.356
GTTGTTAA | 0.359
AAGGAGCA | -0.237
CGGCGGCC | -0.188
ATAGAACA | 0.164
CCTGTGTA | 0.43
ATCATGTA | 0.472
GCCATCTA | -0.19
ATGTCAAA | 0.354
ACACGATA | 0.433
GCACGACC | -0.188
GTCTTGTA | 0.306
ATGAGTCG | -0.0768
CCGGGAAG | -0.179
AGTGCATA | 0.1
AAAGCGAG | 0.107
TCAGGGCA | -0.0208
AGCATGCT | 0.151
ACGCGCGT | 0.343
AAGAAGAT | -0.0289
CTATGTAA | 0.485
ACATGGAG | 0.262
ATTAACAG | 0.261

Sequence | PBM E-score
CGCTCTGA | -0.135
ACATGGAA | 0.317
ACTGTAAT | 0.251
CTTAACAA | 0.307
CCATTCGA | -0.0609
ACGCTTGC | -0.0163
GGTAAGCA | -0.0728
ATCTGTGG | -0.267
AGACATGC | 0.171
GAATGTAA | 0.372
CTTGAATC | -0.0387
TCAGAACA | 0.196
ACGTACAT | 0.381
CAAAGGAG | -0.0938
CATCAACA | 0.297
GACCCAGA | -0.168
AAAATACA | 0.334
GACATGTA | 0.423
AAACGTGA | 0.168
ACTGTTAA | 0.208
CAACATGC | 0.398
AGTAGAAA | 0.124
AGCCCTCC | -0.312
CGGTAAAG | 0.00317

Sequence | PBM E-score
TAACACCA | 0.314
AGTGTAAA | 0.38
GCTGTCCA | -0.0572
CATTAGAG | -0.127
ATGCTGTA | 0.136
ATCAACAT | 0.44
CATTTACC | 0.144
AGAATCTG | -0.187
GCGTTAAA | 0.366
CTTACAGA | 0.0289
AATTACGA | 0.338
ACGTAAGA | 0.29
GAAGCTAA | -0.0677
GTAAACAA | 0.37
AGTGTCAA | 0.134
ATGGTTAA | 0.139
CAGTGTTA | 0.212
AGGGCCCA | -0.239
CCTGTAAA | 0.328
AGTTGAAA | 0.0609
AGGTAAGA | -0.0177
AGCGAGTC | -0.136
AATTGACA | 0.275
ACGTGTCG | 0.308

Sequence | PBM E-score
ATGTAGTA | 0.391
CATTACAC | 0.474
ACATATGC | 0.123
ACACGGAT | 0.36
ATGTTTAC | 0.433
CCGGGCAG | -0.165
GCATGCGA | 0.0698
AAACCACC | -0.166
GGTGCTCA | -0.179
CCGCCAAA | -0.105
GCAGTGTA | 0.292
TCCGCGGA | -0.0621
ACGCCCGG | -0.193
CGGTAGAA | -0.175
TGCTCTAA | -0.134
AACATGTG | 0.395
CAATATTA | 0.213
CACACACG | 0.279
GCTACAAA | 0.0715
CGCGTGCA | -0.0161
ATTTAGCC | 0.0155
TCGACAGA | -0.0778
GACGGTCA | -0.196
